Growth data for 13 molecules are collected here from PubChem BioAssay (NCI).

Some test systems named below: SR leukemia; RPMI-8226 leukemia; OVCAR-8 ovarian; OVCAR-5 ovarian; OVCAR-4 ovarian; SK-OV-3 ovarian; IGROV1 ovarian; OVCAR-3 ovarian; HS 578T breast; NCI/ADR-RES ovarian.
Common to all, as to test: NCI-60 one-dose screen, 48 h (100 = growth as untreated, 0 = no growth, -100 = all killed)
Conditions in all cases: 10 µM unless noted

The panel holds about 83,000 compounds, 20% with a hit somewhere; the sample as a whole holds those more often.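 Cells were grown in 96-well plates and exposed to the test compound at a single concentration for 48 hours; results are reported as percent growth, with values below 10 considered active.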 Unmarked numbers belong to inactive results. Activity calls are given as the source filed them.

`COc1cc(NC(C)CCCNC(=O)CCC(=O)NCCCNCCCCCCCCNCCCNC(=O)CCC(=O)NCCCC(C)Nc2cc(OC)cc3cccnc23)c2ncccc2c1` (stereo not given): the growth is 107% with SR leukemia; 53.5% in the test on RPMI-8226 leukemia; 70.6% in the test on OVCAR-8 ovarian; 66.8% with OVCAR-5 ovarian; 18.1% in the test on OVCAR-4 ovarian; 97.9% with SK-OV-3 ovarian. The growth is 59.1% with IGROV1 ovarian, 39.8% in the test on OVCAR-3 ovarian, 75% with HS 578T breast and 91.7% in the test with NCI/ADR-RES ovarian.

On to `CN1CCC(=C(c2ccccc2)c2ccccc2)C(c2ccccc2)C1` (stereo not given), for which the growth was 96.5% in the test on SR leukemia; 103% with RPMI-8226 leukemia; 99.3% with OVCAR-8 ovarian; 90% with OVCAR-5 ovarian; 104% in the test with OVCAR-4 ovarian; 115% in the test with SK-OV-3 ovarian. The growth in the test on IGROV1 ovarian is 81.7%; with OVCAR-3 ovarian it was 113%; in the test on HS 578T breast, 103%; with NCI/ADR-RES ovarian it was 83.4%.

As for `CCCOc1ccc(/C=N/Nc2cc(C)nc3ccc(Cl)cc23)cc1`, the growth in the test with SR leukemia is -35.5% (active); in the test on RPMI-8226 leukemia, -20.2% (active); in the test on OVCAR-8 ovarian, -44.6% (active); with OVCAR-5 ovarian, 96.3%; in the test with OVCAR-4 ovarian, 48.5%; in the test with SK-OV-3 ovarian, 89.1%. Besides, the growth with IGROV1 ovarian was 42.1%; in the test with OVCAR-3 ovarian, -27.5% (active); with HS 578T breast it was 89%; in the test with NCI/ADR-RES ovarian it was 82.4%.

On to `CC(C)(C)c1cc(/C=N/NC(=O)c2ccccc2NC(=O)c2cccs2)c(O)c(C(C)(C)C)c1`, for which the growth in the test on SR leukemia was -27.2% (active); in the test on RPMI-8226 leukemia, 32.5%; in the test on OVCAR-8 ovarian, 10.1%; in the test on OVCAR-5 ovarian it was 67.7%; with OVCAR-4 ovarian, -34.6% (active); in the test on SK-OV-3 ovarian, 31.8%. For the same molecule, the growth in the test on IGROV1 ovarian is 36.3%; with OVCAR-3 ovarian it was 6.92% (active); in the test with HS 578T breast, 71.5%; in the test on NCI/ADR-RES ovarian, 18.8%.

In the case of `CC1=C(C(=O)/C=C/c2c[nH]c3ccccc23)C(c2ccccc2)NC(=S)N1` (stereo not given), the growth is 88.8% in the test with SR leukemia; 101% with RPMI-8226 leukemia; 101% in the test with OVCAR-8 ovarian; 96.7% in the test with OVCAR-5 ovarian; 101% in the test with OVCAR-4 ovarian; 95.4% in the test with SK-OV-3 ovarian. The growth with IGROV1 ovarian was 76.8%; in the test on OVCAR-3 ovarian, 98.5%; in the test with HS 578T breast, 95.9%; in the test on NCI/ADR-RES ovarian, 97.1%.

As to `O=C1c2c(c3c4cccc(F)c4[nH]c3c3ccc4ccccc4c23)C(=O)N1O`, the growth is 7.28% (active) in the test with SR leukemia; 0.257% (active) in the test with RPMI-8226 leukemia; 42.2% in the test on OVCAR-8 ovarian; 103% in the test on OVCAR-5 ovarian; 56.6% in the test with OVCAR-4 ovarian; 75.5% in the test with SK-OV-3 ovarian. For the same molecule, the growth was 35.2% with IGROV1 ovarian, 36% in the test with OVCAR-3 ovarian, 62.1% in the test on HS 578T breast and 64.2% in the test on NCI/ADR-RES ovarian.

Consider `Oc1cccc(CCc2ccc(Oc3cc(CCc4cccc(O)c4)cc(O)c3O)cc2)c1`, for which the growth in the test with SR leukemia is 35.9%; in the test with RPMI-8226 leukemia it was 39.5%; in the test with OVCAR-8 ovarian it was 75.3%; in the test on OVCAR-5 ovarian, 107%; in the test on OVCAR-4 ovarian, 58.9%; in the test with SK-OV-3 ovarian, 94.8%. Further, the growth with IGROV1 ovarian was 41.7%; with OVCAR-3 ovarian, 63.8%; in the test with HS 578T breast it was 84.4%; in the test with NCI/ADR-RES ovarian it was 82.1%.

For the molecule `COc1ccc(/C=C2\Oc3cc(OCCCN4CCCCC4)ccc3C2=O)cc1OC`, the growth was -18.7% (active) with SR leukemia; 90.6% in the test with RPMI-8226 leukemia; 94.4% in the test on OVCAR-8 ovarian; 95.2% in the test with OVCAR-5 ovarian; 89.4% in the test on OVCAR-4 ovarian; 113% in the test on SK-OV-3 ovarian. Further, the growth with IGROV1 ovarian is 93.9%; with OVCAR-3 ovarian, 93%; with HS 578T breast, 92%; in the test with NCI/ADR-RES ovarian it was 97.1%.

Turning to `O=C1Nc2cc(-c3cccc([N+](=O)[O-])c3)ccc2/C1=C/c1ccc[nH]1`, the growth is 11.3% in the test on SR leukemia; 81.3% in the test on RPMI-8226 leukemia; 101% with OVCAR-8 ovarian; 48.8% in the test with OVCAR-5 ovarian; 45.4% in the test with OVCAR-4 ovarian; 59.6% in the test with SK-OV-3 ovarian. In addition, the growth with IGROV1 ovarian is 54.5%; in the test with OVCAR-3 ovarian, 70.6%; in the test with HS 578T breast it was 102%; in the test with NCI/ADR-RES ovarian it was 99.2%.

For the molecule `COc1ccc(/C=C2\Oc3cc(OCCCCCN4CCCCC4)ccc3C2=O)cc1OC`, the growth in the test with SR leukemia was -26.1% (active); with RPMI-8226 leukemia, 76.1%; in the test on OVCAR-8 ovarian it was 83.3%; in the test with OVCAR-5 ovarian it was 95.9%; in the test with OVCAR-4 ovarian, 48.1%; in the test on SK-OV-3 ovarian, 104%. Also, the growth was 94.3% with IGROV1 ovarian, 82.8% with OVCAR-3 ovarian, 93.8% in the test with HS 578T breast and 84% with NCI/ADR-RES ovarian.

On to `CCOC(=O)C1=C(C)NC(SCc2cc(=O)oc3ccc(F)cc23)=N[C@@H]1c1cccc2ccccc12`, for which the growth with SR leukemia was 83.5%; in the test with RPMI-8226 leukemia, 90.5%; in the test with OVCAR-8 ovarian it was 89.5%; in the test with OVCAR-5 ovarian, 119%; in the test with OVCAR-4 ovarian, 102%; with SK-OV-3 ovarian, 92.5%. Moreover, the growth was 99.4% in the test with IGROV1 ovarian, 92.4% in the test on OVCAR-3 ovarian, 106% with HS 578T breast and 98.7% with NCI/ADR-RES ovarian.

On to `COc1ccc2c(c1)oc1c(C)c3c(c(C)c12)C(=O)N(N)C3=O`, for which the growth in the test with SR leukemia is 26.2%; in the test with RPMI-8226 leukemia it was 59.5%; in the test with OVCAR-8 ovarian it was 26.9%; in the test with OVCAR-5 ovarian, 40.4%; in the test on OVCAR-4 ovarian, -20.8% (active); with SK-OV-3 ovarian, 61.2%. The growth in the test on IGROV1 ovarian is 26.8%; with OVCAR-3 ovarian it was 24.9%; with HS 578T breast, 19.1%; with NCI/ADR-RES ovarian, 28.6%.

Regarding `CC(=O)Oc1ccc(/C=N/NC(N)=S)nc1`, the growth in the test on SR leukemia was 27.9%; in the test on RPMI-8226 leukemia it was 88.7%; in the test on OVCAR-8 ovarian, 46.3%; with OVCAR-5 ovarian, 110%; in the test with OVCAR-4 ovarian, 56%; in the test with SK-OV-3 ovarian, 88%. In addition, the growth in the test on IGROV1 ovarian was 92.3%; with OVCAR-3 ovarian, 68%; in the test on HS 578T breast, 127%; with NCI/ADR-RES ovarian it was 41.9%.
